Experimental findings from PubChem BioAssay (NCI) are described below.

This is part of a sample that, as a whole, favours compounds with a hit. Of some 79,000 tested, about 15% had one in any assay. A number with no mark means an inactive call. The source made the active and inactive calls. Rule as the data show it: active = growth inhibition above about 70%; inactive = the rest.

Assay [1] can be described thus: NCI Yeast Anticancer Drug Screen. Data for the rad50 strain (AID 155).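 Also: 0% = growth of vehicle-only cultures of the same strain.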 To be noted: S. cerevisiae rad50 strain growth inhibition, active compounds read high. The method in brief:
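Vehicle-treated cultures provide the reference for the growth inhibition reported for compound-exposed, repair-deficient yeast.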

Assay [2] in a line: NCI Yeast Anticancer Drug Screen. Data for the mec2-1 strain (AID 157). To be noted: S. cerevisiae mec2-1 strain, active compounds read high. The method in brief: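 Each compound was tested on mec2-1 yeast, a strain altered in DNA damage repair or cell cycle control. Growth inhibition is reported relative to vehicle.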
Assay [3] in a line: NCI Yeast Anticancer Drug Screen. Data for the sgs1 mgt1 strain (AID 161).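 Also: 0% = growth of cultures given vehicle only.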 To be noted: S. cerevisiae sgs1 mgt1 strain, active compounds read high. The method in brief:
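Mutant yeast exposed to compound; growth scored against vehicle-only wells.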

A short description of assay [4]: NCI Yeast Anticancer Drug Screen. Data for the cln2 rad14 strain (AID 165).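 Also: 0% = growth equal to vehicle treated cultures.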 To be noted: S. cerevisiae cln2 rad14 strain, active compounds read high. The method in brief: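 Test compounds were added to cln2 rad14 yeast cultures; inhibition of growth was then determined by comparison with vehicle treatment.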
Assay [5] can be described thus: NCI Yeast Anticancer Drug Screen. Data for the bub3 strain (AID 167). To be noted: S. cerevisiae bub3 mutant strain, active compounds read high. The method in brief: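 Mutant yeast screening strain plus compound; vehicle-treated cultures serve as the 0% inhibition reference.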
Assay [6] in a line: NCI Yeast Anticancer Drug Screen. Data for the mlh1 rad18 strain (AID 175). To be noted: S. cerevisiae mlh1 rad18 strain growth inhibition, active compounds read high. The method in brief: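 Inhibition values reflect reduced growth of mutant yeast versus vehicle-treated controls following compound exposure; the mutations affect DNA damage repair.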
[7] abbreviates: at 5.0 µM (retest, dose inferred, filed as 0.5).
Setting [8] is: at 50.0 µM (retest, dose inferred, filed as 5.0).

On to `COc1ccc(-c2c3ccccc3[n+](-c3ccccc3)c3ccccc23)cc1`, for which the growth inhibition is 98% (active) in assay [1] (setting [7]); 99% (active) in assay [1] (setting [8]); 99.6% (active) in assay [1] (at 50.0 µM); 99% (active) in assay [2] (setting [7]); 100% (active) in assay [2] (setting [8]); 99.5% (active) in assay [2] (at 50.0 µM). For the same compound, the growth inhibition was 99% (active) in assay [3] (setting [7]); 100% (active) in assay [3] (setting [8]); 99.5% (active) in assay [3] (at 50.0 µM); 96% (active) in assay [4] (setting [7]); 99% (active) in assay [4] (setting [8]); 99.2% (active) in assay [4] (at 50.0 µM). Also, the growth inhibition in assay [5] (setting [7]) was 99% (active); in assay [5] (setting [8]) it was 99% (active); in assay [5] (at 50.0 µM), 99.2% (active); in assay [6] (setting [7]) it was 99% (active); in assay [6] (setting [8]), 99% (active); in assay [6] (at 50.0 µM), 99.3% (active).

Consider `O=C(Nc1ccc(Br)cc1)c1c(-c2ccccc2)c2ccc(O)cc2oc1=O`, for which the growth inhibition in assay [1] (setting [7]) is 0%; in assay [1] (setting [8]), 96% (active); in assay [1] (at 50.0 µM) it was 96.3% (active); in assay [2] (setting [7]) it was -9%; in assay [2] (setting [8]), 97% (active); in assay [2] (at 50.0 µM), 95.5% (active). Besides, the growth inhibition in assay [3] (setting [7]) is -5%; in assay [3] (setting [8]) it was 93% (active); in assay [3] (at 50.0 µM), 98.6% (active); in assay [4] (setting [7]), -7%; in assay [4] (setting [8]), 95% (active); in assay [4] (at 50.0 µM) it was 94% (active). Also, the growth inhibition is -10% in assay [5] (setting [7]); 96% (active) in assay [5] (setting [8]); 97.2% (active) in assay [5] (at 50.0 µM); -3% in assay [6] (setting [7]); 96% (active) in assay [6] (setting [8]); 98.4% (active) in assay [6] (at 50.0 µM).

As for `COc1ccc(C2Oc3ccc(Cl)cc3C=C2[N+](=O)[O-])cc1OC` (stereo not given), the growth inhibition is 89% (active) in assay [1] (setting [7]); 97% (active) in assay [1] (setting [8]); 74% (active) in assay [1] (at 50.0 µM); 91% (active) in assay [2] (setting [7]); 96% (active) in assay [2] (setting [8]); 77% (active) in assay [2] (at 50.0 µM). The growth inhibition in assay [3] (setting [7]) is 86% (active); in assay [3] (setting [8]) it was 97% (active); in assay [3] (at 50.0 µM), 85.5% (active); in assay [4] (setting [7]), 63%; in assay [4] (setting [8]) it was 96% (active); in assay [4] (at 50.0 µM), 84.3% (active). Further, the growth inhibition was 88% (active) in assay [5] (setting [7]); 96% (active) in assay [5] (setting [8]); 86.7% (active) in assay [5] (at 50.0 µM); 95% (active) in assay [6] (setting [7]); 97% (active) in assay [6] (setting [8]); 86.2% (active) in assay [6] (at 50.0 µM).

On to `CC(=O)c1nc2ccccc2n1C(C)C(=O)c1ccccc1` (stereo not given), for which the growth inhibition was 39% in assay [1] (setting [7]); 37% in assay [1] (setting [8]); 16.9% in assay [1] (at 50.0 µM); 23% in assay [2] (setting [7]); 34% in assay [2] (setting [8]); 21.6% in assay [2] (at 50.0 µM). The growth inhibition is 18% in assay [3] (setting [7]); 74% (active) in assay [3] (setting [8]); 68.4% in assay [3] (at 50.0 µM); 33% in assay [4] (setting [7]); 24% in assay [4] (setting [8]); 6.15% in assay [4] (at 50.0 µM). For the same compound, the growth inhibition in assay [5] (setting [7]) is -7%; in assay [5] (setting [8]), 35%; in assay [5] (at 50.0 µM), 37.5%; in assay [6] (setting [7]), 18%; in assay [6] (setting [8]) it was 30%; in assay [6] (at 50.0 µM) it was -1.7%.

Take `CC(C)c1cc(O)c2c(c1O)C1CC3C(C)(C)CCC[C@]23C(=O)O1` (stereo not given in full): the growth inhibition in assay [1] (setting [7]) is 1%; in assay [1] (setting [8]), 49%; in assay [1] (at 50.0 µM) it was 92.5% (active); in assay [2] (setting [7]), 9%; in assay [2] (setting [8]), 82% (active); in assay [2] (at 50.0 µM), 95% (active). Also, the growth inhibition in assay [3] (setting [7]) is -5%; in assay [3] (setting [8]) it was 76% (active); in assay [3] (at 50.0 µM), 92% (active); in assay [4] (setting [7]), 4%; in assay [4] (setting [8]), 61%; in assay [4] (at 50.0 µM), 88.2% (active). The growth inhibition in assay [5] (setting [7]) was 1%; in assay [5] (setting [8]), 64%; in assay [5] (at 50.0 µM), 94.7% (active); in assay [6] (setting [7]) it was 3%; in assay [6] (setting [8]), 68%; in assay [6] (at 50.0 µM) it was 96.2% (active).

For `CN(C)c1ncnc2c1ncn2C`, the growth inhibition in assay [1] (setting [7]) was 29%; in assay [1] (setting [8]) it was 61%; in assay [1] (at 50.0 µM), 70.8% (active); in assay [2] (setting [7]), 15%; in assay [2] (setting [8]) it was 81% (active); in assay [2] (at 50.0 µM), 61.4%. The growth inhibition in assay [3] (setting [7]) is 16%; in assay [3] (setting [8]), 53%; in assay [3] (at 50.0 µM), 59.1%; in assay [4] (setting [7]), -1%; in assay [4] (setting [8]) it was 38%; in assay [4] (at 50.0 µM), 17.4%. Moreover, the growth inhibition in assay [5] (setting [7]) was 20%; in assay [5] (setting [8]), 98% (active); in assay [5] (at 50.0 µM), 38.7%; in assay [6] (setting [7]), 26%; in assay [6] (setting [8]), 72% (active); in assay [6] (at 50.0 µM), 61.4%.

Take `CCC12C=CCN3CC[C@@]4(c5cc([C@@]6(C(=O)OC)C[C@@H]7CN(CCc8c6[nH]c6ccccc86)C[C@](O)(CC)C7)c(OC)cc5N(C)[C@H]4[C@@](O)(C(=O)OC)[C@@H]1OC(=O)CCCCCCCCCCCN1C(=O)C=CC1=O)[C@H]32` (stereo not given in full): the growth inhibition is 16% in assay [1] (setting [7]); 98% (active) in assay [1] (setting [8]); 88.5% (active) in assay [1] (at 50.0 µM); 42% in assay [2] (setting [7]); 99% (active) in assay [2] (setting [8]); 92.4% (active) in assay [2] (at 50.0 µM). Moreover, the growth inhibition was 35% in assay [3] (setting [7]); 98% (active) in assay [3] (setting [8]); 92.7% (active) in assay [3] (at 50.0 µM); 16% in assay [4] (setting [7]); 95% (active) in assay [4] (setting [8]); 90.5% (active) in assay [4] (at 50.0 µM). Moreover, the growth inhibition was -23% in assay [5] (setting [7]); 96% (active) in assay [5] (setting [8]); 91% (active) in assay [5] (at 50.0 µM); 32% in assay [6] (setting [7]); 98% (active) in assay [6] (setting [8]); 91.5% (active) in assay [6] (at 50.0 µM).

For the compound `COc1ccc(N=Nc2ccc3oc(=O)c(C(=O)Nc4ccc(Cl)cc4)cc3c2)cc1`, the growth inhibition in assay [1] (setting [7]) was 29%; in assay [1] (setting [8]), 98% (active); in assay [1] (at 50.0 µM), 98.5% (active); in assay [2] (setting [7]) it was 16%; in assay [2] (setting [8]) it was 98% (active); in assay [2] (at 50.0 µM) it was 98.9% (active). Besides, the growth inhibition in assay [3] (setting [7]) was 0%; in assay [3] (setting [8]) it was 98% (active); in assay [3] (at 50.0 µM), 98.3% (active); in assay [4] (setting [7]) it was 16%; in assay [4] (setting [8]), 98% (active); in assay [4] (at 50.0 µM), 98.3% (active). Besides, the growth inhibition in assay [5] (setting [7]) is 14%; in assay [5] (setting [8]) it was 97% (active); in assay [5] (at 50.0 µM) it was 98.8% (active); in assay [6] (setting [7]), 33%; in assay [6] (setting [8]), 99% (active); in assay [6] (at 50.0 µM) it was 98.7% (active).

Turning to `CCCC1(C)C(C#N)(C#N)C1(C#N)C#N`, the growth inhibition in assay [1] (setting [7]) was 98% (active); in assay [1] (setting [8]), 98% (active); in assay [1] (at 50.0 µM), 98.5% (active); in assay [2] (setting [7]), 96% (active); in assay [2] (setting [8]) it was 99% (active); in assay [2] (at 50.0 µM), 99.3% (active). The growth inhibition in assay [3] (setting [7]) is 98% (active); in assay [3] (setting [8]) it was 99% (active); in assay [3] (at 50.0 µM), 99.3% (active); in assay [4] (setting [7]), 99% (active); in assay [4] (setting [8]) it was 99% (active); in assay [4] (at 50.0 µM), 99.1% (active). The growth inhibition is 99% (active) in assay [5] (setting [7]); 99% (active) in assay [5] (setting [8]); 99% (active) in assay [5] (at 50.0 µM); 99% (active) in assay [6] (setting [7]); 99% (active) in assay [6] (setting [8]); 99.2% (active) in assay [6] (at 50.0 µM).

`O=C(Nc1cccc(Cl)c1)c1ccc([N+](=O)[O-])cc1`: the growth inhibition in assay [1] (setting [7]) is 10%; in assay [1] (setting [8]), 8%; in assay [1] (at 50.0 µM), -8.65%; in assay [2] (setting [7]), -11%; in assay [2] (setting [8]), -6%; in assay [2] (at 50.0 µM), -10.8%. Moreover, the growth inhibition was 6% in assay [3] (setting [7]); 4% in assay [3] (setting [8]); -12.7% in assay [3] (at 50.0 µM); 4% in assay [4] (setting [7]); 17% in assay [4] (setting [8]); -27.4% in assay [4] (at 50.0 µM). In addition, the growth inhibition in assay [5] (setting [7]) was 23%; in assay [5] (setting [8]), 32%; in assay [5] (at 50.0 µM), -6.8%; in assay [6] (setting [7]), 17%; in assay [6] (setting [8]) it was 26%; in assay [6] (at 50.0 µM), -0.9%.
